# Screening data: PubChem BioAssay, several laboratories
# Rows were chosen to be rich in hits. Some 0.5% of all compounds tested hit in one or more screens of this group.
# Cardiac RTF inh: cardiac RTF calcium desensitization | P19429+P45379 | IANBD-labeled cardiac RTF, Ca2+ fluorescence | inhibition, % at 7.15 µM | 0.12% of 340,000 active | AID 493244;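 active = inhibition above the mean inhibition of all tested compounds plus 3 SD, cut at about 17% in these data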;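 also: assay run at fixed EC70 calcium of 1.6 mM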
# cardiac RTF act: increases calcium sensitivity of human cardiac regulated thin filaments; P19429+P45379; IANBD-labeled TnC RTF fluorescence at EC20 calcium; 0% EC20 calcium, 100% full calcium; activation, % at 7.2 µM; 0.24% of 340,000 active; AID 493008;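 active = activation above the mean over all tested compounds plus 3 SD, cut at about 30% in these data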;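 also: rise in fluorescence read as greater calcium sensitivity of cardiac thin filaments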
# C-LANA FP: blocks KSHV LANA C-terminal domain binding to DNA. AID 504423. MBP-C-LANA/FAM-LBS DNA binding, fluorescence polarization. inhibition, % at 9 µM. 0.078% of 340,000 active;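 active = highest replicate inhibition at or above 60% at 9 µM, even if other replicates fall short; inactive = all replicates below 60% inhibition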;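 also: 0% = neutral control wells and 100% = 4 µM acridine orange control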
# Keap1-Nrf2 PPI: disrupts human Keap1 binding to Nrf2 peptide | Keap1 Kelch-Nrf2 peptide fluorescence polarization, 1536-well | inhibition, % at 9.4 µM | Q14145 | AID 504523 | 0.15% of 340,000 active; in the data active = inhibition above about 12%;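 also: human Keap1 Kelch domain with fluorescein labeled Nrf2 9mer peptide probe; 0% = neutral control wells and 100% = peptide positive control; higher means more block of Keap1 binding to Nrf2 peptide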
# The depositor's hits bear a star; i = inactive; / = not tested or not shown; + = active, no number.
SMILES,Cardiac RTF inh,cardiac RTF act,C-LANA FP,Keap1-Nrf2 PPI
O=C(Nc1ccc(F)cc1)Nc1nnc(-c2ccccc2)o1,-2,-4,0,2
COc1ccc(N/C=C2\C(=O)CCc3c2oc2cc(Cl)c(O)c(Cl)c32)cc1,-28,100*,3,-2
N#CC1=C(N)SC(N)=C(C#N)C1c1c(Cl)cccc1Cl,-36,11,-4,-24
COc1ccc(C2N3CC4(C)CN2CC(C)(C3)C4O)cc1OC (stereo unspecified),1,4,0,-1
CCc1ccc(C(=O)COC(=O)[C@@H](NC(N)=O)[C@@H](C)CC)cc1,9,-1,0,-2
O=C(O)Cc1ccc(N=Nc2c(O)c(C(=O)O)cc3ccccc23)cc1,17,-19,92*,-2
OCCOCCN1CCN(C2=Nc3ccccc3Sc3ccccc32)CC1,i,i,0,i
Cc1ccc2[nH]c(C)c(/C=C/c3cc[n+](C)cc3)c2c1,-159,154*,-53,-188
Cc1cc(=O)oc2cc3oc(=O)cc(C)c3cc12,4,-7,-3,-2
CC(C)(C)c1ccccc1NC(=O)c1ccc(-n2cncn2)c([N+](=O)[O-])c1,-3,-2,1,-5
Cc1cc(Br)c2c(c1)C(O)(N1CCCCC1C)C(=O)N2 (stereo unspecified),-3,30*,0,-5
O=C(Nc1ccccc1F)C(=Cc1sc(N2CCOCC2)nc1-c1ccccc1)C(=O)Nc1ccccc1F,-9,30*,54,-7
OC(CNCc1ccccc1)(c1ccccc1)c1ccccc1,-3,-2,-2,1
O=C(NN=Cc1ccccc1O)c1cccc([N+](=O)[O-])c1,-4,0,4,3
COC(=O)c1ccccc1-c1c2ccc(=N)cc-2oc2cc(N)ccc12,/,+,/,+
O=C1CCNc2ccc(-c3ccccc3)cc21,-71,64*,84*,24*
O=c1cc(-c2ccccc2)oc2cc(O)c(O)c(O)c12,2,2,4,-1
O=C1S/C(=C/c2ccc(N3CCOCC3)o2)C(=O)N1Cc1ccc(F)cc1,-51,72*,-1,-7
O=c1/c(=C/c2ccc(O)c([N+](=O)[O-])c2)sc2nc3ccccc3n12,/,/,-1,-2
CCOC(=O)C1Nc2ccccc2C2C(O)C(O)CC12 (stereo unspecified),-73,80*,54,3
CN(C)CCCNc1cc(O)c2ncccc2c1,-22,-5,23,22*
CN(C)Cc1c(O)ccc2c1O/C(=C\C=C\c1ccccc1)C2=O,-55,26,5,-25
c1coc(-c2nc(-c3ccco3)c(-c3ccco3)nc2-c2ccco2)c1,107*,-36,6,-3
COc1cc(C2C=C(c3cccs3)Nc3ncnn32)cc(OC)c1OC (stereo unspecified),-497,386*,121*,88*
S=C1SCN(Cc2ccccc2)CN1Cc1ccccc1,-2,1,0,-2
SMILES,Cardiac RTF inh,cardiac RTF act,C-LANA FP,Keap1-Nrf2 PPI
COC(=O)/C=C1\SC(=Nc2ccc(Cl)c(Cl)c2)NC1=O,2,1,-1,-2
C#CCN1C(=O)S/C(=C\c2ccc(-c3ccc(C(=O)O)cc3C)o2)C1=O,0,5,17,-8
O=C1NC(=S)S/C1=C/c1ccc(N2CCOCC2)o1,-5,34*,-14,-16
CCN1CCN(C2=CC3=CC(=C(C#N)C#N)CCC3CC2)CC1 (stereo unspecified),i,+,-61,-394
CCN1C(=O)/C(=C\N2CCCc3ccccc32)SC1=S,8,-5,0,-1
COc1cc(/C=C2\SC(=Nc3ccc(Cl)c(C(=O)O)c3)NC2=O)c(Br)c(Br)c1O,-135,70*,-55,-92
O=C1CCCC2=C1C(c1ccc(Br)cc1)c1c([nH]c(=S)[nH]c1=O)N2 (stereo unspecified),-6,-3,4,0
CCCCn1c(=O)[nH]c2nc3cc(NC(C)=O)ccc3nc2c1=O,-9,6,4,-5
COc1ccc(-c2csc(NC(=O)CSc3nc(C)nc4sc(C(=O)O)c(C)c34)n2)cc1,3,0,103*,2
Cn1c2c(c(=O)n(C)c1=O)C(C(F)(F)F)(C(F)(F)F)N=C(CCC1CCCCC1)N2,-2,45*,-1,-1
Cc1oc2c(cc(NS(=O)(=O)c3ccc4c5c(cccc35)C(=O)N4)c3ccccc32)c1C(=O)OC(C)C,-6,9,0,0
